CHRM1 agonist = human M1 muscarinic receptor agonism; CHO-K1 hM1, Fluo-8 calcium fluorescence, agonist mode; 0% DMSO, 100% acetylcholine EC100; AID 588814; activation, % at 3 µM; hit rate 0.33% among 360,000;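 active = activation above the run's mean compound activation plus 3 SD, cut at about 16% in these data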;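 note: peak over basal fluorescence ratio within a 140 s kinetic read after compound addition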
Target sequence (P11229 whole entry, looked up): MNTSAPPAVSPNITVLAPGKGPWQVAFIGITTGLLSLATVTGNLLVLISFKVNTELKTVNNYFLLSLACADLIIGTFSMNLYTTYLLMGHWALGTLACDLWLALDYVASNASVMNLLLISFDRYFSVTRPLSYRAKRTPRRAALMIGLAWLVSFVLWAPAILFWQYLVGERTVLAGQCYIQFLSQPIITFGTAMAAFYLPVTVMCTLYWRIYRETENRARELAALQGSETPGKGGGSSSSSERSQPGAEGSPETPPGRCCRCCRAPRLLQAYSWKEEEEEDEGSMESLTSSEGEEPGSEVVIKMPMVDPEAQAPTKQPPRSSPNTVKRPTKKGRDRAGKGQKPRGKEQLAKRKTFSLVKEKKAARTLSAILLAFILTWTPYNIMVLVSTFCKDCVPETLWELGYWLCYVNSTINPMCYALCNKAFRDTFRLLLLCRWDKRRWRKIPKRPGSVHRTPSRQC
CHRM1 PAM = positive allosteric modulators of human M1 muscarinic receptor. P11229. CHO-K1 hM1, Fluo-8 calcium fluorescence, ACh EC20; 0% = ACh EC20, 100% = maximal ACh. activation, % at 3 µM. hit rate 0.088% among 360,000. AID 588819; in the data active = activation above about 19%, passing the limit was not always enough
CHRM1 antagonist = human CHRM1 antagonism; hit rate 1.3% among 360,000; inhibition, % at 3 µM; CHO-K1 hM1, Fluo-8 calcium fluorescence, ACh EC80 antagonist; AID 588852;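 active = percent inhibition above its own plate's cutoff, namely the mean of that plate's compound wells plus 3 SD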;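 note: peak over basal fluorescence ratio during 140 s after agonist addition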
SKN-1 inh = C. elegans SKN-1 inhibition. inhibition, % at 21.8 µM. hit rate 0.49% among 360,000. AID 624304. C. elegans VP596 Pgst-4::GFP/RFP ratio, acrylamide-induced, 24 h;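 active = interference check ratio from 0.5 to 1.5 plus GFP to RFP signal ratio inhibition reaching or exceeding a fixed threshold, cut at about 30% in these data, passing the limit was not always enough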
ATG4B inh = blocks human ATG4B protease cleavage of LC3 substrate; hit rate 0.51% among 340,000; ATG4B cleavage of LC3-PLA2, NBD-HPC fluorescence, 1 h; inhibition, % at 8.33 µM; Q9Y4P1; AID 504462; in the data active = inhibition above about 40%
Myeloid diff 2 = promotes myeloid progenitor differentiation | hit rate 1% among 360,000 | ER-HoxA9 myeloid progenitors, lysozyme-GFP differentiation, flow cytometry | AID 624256 | calls only at 10 µM;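 active = normalized GFP-positive differentiation at or above the plate's own cutoff, the solvent-only control mean plus 3 SD; inconclusive = no clear call, values can overlap the other calls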;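 note: cells exposed to compound for four days before flow analysis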
A number is an active result; – = inactive; ? = inconclusive; · = no result shown; + = active, no number; ! = not active in a repeat. This is a sample that favours compounds with a hit; in the whole collection about 3.5% have one here.

SMILES	CHRM1 agonist	CHRM1 PAM	CHRM1 antagonist	SKN-1 inh	ATG4B inh	Myeloid diff 2
C[N+]1(C)CC[C@H](OC(=O)[C@@](O)(c2ccccc2)C2CCCC2)C1	–	–	99.5	–	–	–
CC(=O)Nc1ccc(NC(=O)Nc2cccc(Cl)c2)cc1	–	–	–	–	–	–
CCOCCCNc1ncnc2c1[nH]c1ccccc12	–	–	–	–	–	–
Cc1ccc(Nc2cc(C)nc(NCc3ccccc3)n2)cc1	–	–	–	–	–	–
CC(C)c1cc(-c2cc(C(=O)NCc3ccccc3)on2)nc(NC2CCCC2)n1	–	–	–	–	–	–
c1ccc(C2=NNC(c3ccccn3)=NN2)nc1	–	–	–	–	–	–
O=c1[nH]c2ccc(S(=O)(=O)N3CCCCC3)cc2s1	–	–	–	–	–	–
CC(C)c1ccc(C(=O)Nc2ccc(CN3CCOCC3)cc2)cc1	–	–	–	70	–	–
Cc1ccc(S(=O)(=O)NCc2ccccc2Br)cc1	·	·	·	–	·	–
COc1ccc(C(C(=O)c2ccccc2)c2ccccc2)cc1 (stereo not given)	·	·	·	–	·	–
CCN(CC)CCOC(=O)C1(c2ccc(OC)c(OC)c2)CCCC1	–	–	77	–	–	–
N=c1c(C(=O)NCc2ccco2)cc2c(=O)n3ccccc3nc2n1Cc1ccccc1	–	–	–	–	–	–
O=C(Cc1cccs1)NCCS(=O)(=O)N1CCN(c2cccc(Cl)c2)CC1	–	–	–	–	–	–
COc1ccc(Br)cc1C(=O)NC(=S)Nc1ccc(CN2CCOCC2)cc1	–	–	32	–	–	–
COc1ccc(-n2c(SCC(=O)Nc3cc(C)on3)nc3c(c2=O)SCC3)cc1	–	–	–	–	–	–
C#CCOCCOCCOCCNc1nc(N2CCN(C(=O)CCCCCCCCCCNC(=O)[C@@H](CCSC)n3cc(CCO)nn3)CC2)nc(N2CCN(C(=O)CCCCCCCCCCNC(=O)[C@@H]([C@H](C)O)n3cc(C)nn3)CC2)n1	–	–	–	–	–	?
Cc1ccc(C2(C)NC(=O)N(CC(=O)Nc3nc(-c4ccccn4)cs3)C2=O)cc1 (stereo not given)	–	–	–	–	–	–
Cn1nnnc1SCC(=O)c1ccc(Br)s1	–	–	–	–	–	–
CCOC(=O)N1CCN(C(C(=O)NC2CCCC2)c2ccco2)CC1 (stereo not given)	·	·	·	–	·	–
COc1ccc(CC(=O)N2CCCC(C)C2)cc1 (stereo not given)	–	–	–	37	–	–
CC(=O)c1ccccc1OCCCN1CCCCC1	–	–	38	–	–	–
CN(CCCN1CCOCC1)C(=O)c1cc(COc2cccc(C(F)(F)F)c2)on1	–	–	–	45	–	–
COc1ccc(NC(=O)c2cc(C3CCCCN3C(=O)c3ccccc3)on2)c(C)c1 (stereo not given)	–	–	–	–	·	–
CCc1ccc(-c2cc(C(F)(F)F)n3nc(C(=O)Nc4c(C)nn(Cc5ccccc5C)c4C)cc3n2)s1	–	–	–	–	–	+
O=C(NC(=S)Nc1ccc(CN2CCOCC2)cc1)c1ccc(-c2cccc(Cl)c2)o1	–	–	58	–	–	–
SMILES	CHRM1 agonist	CHRM1 PAM	CHRM1 antagonist	SKN-1 inh	ATG4B inh	Myeloid diff 2
O=C(COc1ccccc1CNC[C@H]1O[C@@H](n2ccc(=O)[nH]c2=O)[C@H](O)[C@@H]1O)N1CCCCC1	–	–	–	–	·	–
CCc1nc2ccc(C(=O)NCc3ccccc3OC)cn2c1N(CCC(C)C)CCN(C)C	42	–	39	–	·	–
CC(C)Oc1ccc(C(CCN)C2CCCCC2)cc1 (stereo not given)	–	–	–	–	–	–
O=C(NC(=S)Nc1ccc(CN2CCCCC2)cc1)c1cccc(OCc2ccccc2)c1	–	–	96.2	–	–	–
CNC(=O)c1sc(-c2cccs2)nc1C	–	–	–	–	–	–
CC(C)CC1Nc2ncnc(N3CCN(c4ccccn4)CC3)c2N(Cc2ccccc2)C1=O (stereo not given)	–	–	38!	–	–	–
O=C(N/N=C/c1cccs1)C(=O)Nc1cccc(Cl)c1	–	–	–	–	–	–
CCOC(=O)COc1nc(-c2ccccc2)cc(-c2ccco2)c1C#N	–	–	40	–	–	–
COc1ccc2nc(SCC(N)=O)cc(C)c2c1	–	–	–	–	–	–
Cc1ccc(C(=O)NC(C)c2ccc(S(N)(=O)=O)cc2)s1 (stereo not given)	–	29	–	–	–	–
O=[N+]([O-])c1ccc(N2N=C(c3ccccc3)CC2c2ccccc2O)cc1 (stereo not given)	–	–	–	–	·	+
CCS(=O)(=O)N1N=C(c2ccc(NS(C)(=O)=O)cc2)CC1c1ccccc1 (stereo not given)	–	–	–	–	–	+
COc1ccc(-c2nn(-c3ccccc3)cc2C(=O)NC(=S)NNC(=O)c2ccncc2)cc1	–	–	–	–	–	–
CC(=O)Nc1cccc(NC(=O)C(=O)c2cn(CC(=O)N3CCCCC3)c3ccccc23)c1	–	–	–	–	–	–
CCOC(=O)c1sc(NC(=O)CN2C(=O)NC3(CCCCCCC3)C2=O)c(C(=O)OCC)c1C	–	–	–	–	–	–
CCCCNc1c(-c2ccc(SC(C)CC)c(OC)c2)nc2ccc(Cl)cn12 (stereo not given)	–	–	–	–	–	–
CCCCCCSc1cc(-c2nc3cnccn3c2NCCCC)ccc1OC	–	–	–	–	–	–
Cc1c(C)n(Cc2ccccc2)c2ccc(C(=O)OCCN(C)C)cc12	–	–	–	36	–	–
COc1cc2c3c(c1)c(N=NC(N)=S)c(O)n3C(C)(C)C=C2C	–	–	33	–	–	–
CC1=C(C(=O)N(C)C)CC(CC(=O)NC2CCCC2)C(=O)N1CCC1=CCCCC1 (stereo not given)	–	–	–	–	·	–
CCOC(=O)C1C(=O)C=C(/C=C/c2ccc(N(C)C)cc2)CC1c1ccccc1 (stereo not given)	18	–	–	–	–	+
Cc1ccc(C)c(COC(=O)c2cccc(S(=O)(=O)N3CCCC3)c2)c1	–	–	–	–	–	–
C#CCOCCOCCOCCNc1nc(N2CCN(C(=O)CCCCCCCCCCNC(=O)[C@@H](CCC(=O)O)n3cc(CCCCCN)nn3)CC2)nc(N2CCN(C(=O)CCCCCCCCCCNC(=O)[C@H](CCCCN)n3cc(C[C@@H](C)CC)nn3)CC2)n1	20.2	–	–	–	–	–
O=C(c1cccs1)N1C[C@H](n2cc(-c3ccc(F)cc3)nn2)[C@@H](O)C[C@@H]1c1ccc(Cl)cc1	–	–	–	–	·	–
CN(Cc1cc2ccccc2[nH]c1=O)S(=O)(=O)c1ccccc1	–	–	–	–	–	–
Cc1ccc(S(=O)(=O)CCSc2cccc(C(=O)Nc3ccccc3C(=O)O)c2)cc1	–	36.6	–	–	–	–
CN1CCC(N(C)C(=O)c2cc(-c3ccccc3Cl)nc3ccccc23)CC1	–	–	–	–	–	+
O=C(c1cc(-c2cccs2)nn1-c1ccccc1)N1CCN(S(=O)(=O)c2ccccc2)CC1	–	–	27.8	–	–	–
CC(=O)Nc1ccc(/C=C/c2ccc3cccc([N+](=O)[O-])c3n2)cc1	–	–	–	–	–	+

Screening data from PubChem BioAssay.
